IMPase inh = membrane-permeable compound that blocks inositol monophosphatase; CHO-M1 cells, IP1 accumulation, HTRF TR-FRET ratio; inhibition (IP1 accumulation), % at 46.1 µM; 120,000 tested, under 10 active; AID 901; active = well fitted curve in the direction sought with a large enough effect in the signal ratio, not every such curve was filed as active; inconclusive = small, poorly fitted or top-dose-only effect, or a change in a side signal; inactive = no such curve, though single readings can be large or run the other way; the % refers to the signal ratio;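 also: cells stimulated with carbachol in lithium chloride buffer; higher means more IMPase inhibition seen as more IP1 and lower FRET ratio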
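The IP-One HTRF competitive assay in carbachol-stimulated CHO-M1 cells quantifies cellular IP1. Compounds spanned up to 46 uM final, and activity is expressed as AC50 from concentration-response fits of the ratio and donor data.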
HPGD inh = HPGD (human) dehydrogenase inhibition. P15428. purified HPGD, NADH fluorescence kinetic, PGE2 substrate. Potency, µM, usual class: inhibitors. 150,000 compounds, 4.3% hits; active = well fitted inhibition curve with a large enough effect, not every such curve was filed as active; inconclusive = small, poorly fitted or top-dose-only effect, or another doubt; inactive = no such curve, though single readings can be large or run the other way
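20 nM HPGD preincubated 15 min at room temperature with compound in 50 mM Tris-HCl pH 8, 0.01% Tween 20. Started with 1 mM NAD+ and 30 uM prostaglandin E2; NADH fluorescence (360/450 nm) read 5 times over 30-s intervals, last minus first.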
PNC assembly inh = perinucleolar compartment assembly inhibition; activity change (PNC), negative = inhibition, % at 10 µM; PC3M PTB-GFP, PNC prevalence imaging, 16 h; hits give low values; 140,000 compounds, 3.1% hits;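 active = readout at or below -70, meaning at least 70% loss of cells showing the perinucleolar compartment, a nuclear body marking cancer cells; inconclusive = readout between -30 and a set limit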
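PC3M cells stably expressing PTB-GFP, 750–1000 cells/well, treated 16 h at 37 °C with compound (23 nl of library stock), in duplicate. After paraformaldehyde fixation and Hoechst stain, imaged at 20x; PNC prevalence scored by image analysis.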
IMPase Li inh = IMPase inhibition in cells with lithium potentiation | CHO-M1 cells, IP1 TR-FRET (IP-One), carbachol + lithium | Potency, µM (titrated, usually from 59.4 µM), actives largely listed as inhibitors | 210,000 compounds, 0.35% hits | AID 1457;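 also: IP1 builds up when IMPase is blocked and the TR-FRET signal falls; nearly all actives have a fitted effect of over 50% in size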
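CHO cells stably expressing M1 receptor (2000/well, cultured 16–30 h) treated 30 min at 37C with compound plus low lithium. Cytosolic IP1 by TR-FRET (665/620 ratio and 620 channel) after 10 min lysis; AC50 by Hill fit.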
ALOX15B inhib = 15-hLO-2 (ALOX15B) enzyme inhibition; O15296; purified 15hLO-2, xylenol orange hydroperoxide absorbance; Potency, µM (top dose mostly 57.1 µM), usual class: inhibitors; 110,000 compounds, 0.56% hits; also: nearly all actives have a fitted effect of over 60% in size
Target sequence (O15296 whole entry, looked up): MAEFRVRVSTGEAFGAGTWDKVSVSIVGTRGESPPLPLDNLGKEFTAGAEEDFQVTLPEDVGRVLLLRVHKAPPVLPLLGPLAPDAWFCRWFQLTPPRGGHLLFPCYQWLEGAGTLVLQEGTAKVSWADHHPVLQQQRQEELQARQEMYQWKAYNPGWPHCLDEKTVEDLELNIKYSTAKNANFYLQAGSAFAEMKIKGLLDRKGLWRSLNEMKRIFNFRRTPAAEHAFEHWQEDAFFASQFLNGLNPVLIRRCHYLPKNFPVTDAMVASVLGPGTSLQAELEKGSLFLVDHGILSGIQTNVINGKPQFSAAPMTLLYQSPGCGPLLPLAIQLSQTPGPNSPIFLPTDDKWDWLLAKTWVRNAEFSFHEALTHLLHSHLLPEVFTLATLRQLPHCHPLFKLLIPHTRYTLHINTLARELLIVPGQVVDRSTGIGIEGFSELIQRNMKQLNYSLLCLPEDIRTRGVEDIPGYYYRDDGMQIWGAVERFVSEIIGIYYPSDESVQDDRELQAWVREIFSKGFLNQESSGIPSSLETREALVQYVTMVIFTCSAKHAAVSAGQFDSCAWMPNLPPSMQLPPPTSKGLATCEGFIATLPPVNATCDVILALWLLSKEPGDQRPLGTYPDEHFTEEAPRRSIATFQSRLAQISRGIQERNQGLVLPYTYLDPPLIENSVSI
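Purified human 15hLO-2 (50 nM final) preincubated with compounds 15 min at room temperature in 25 mM Hepes pH 7.5, 0.01% Triton X-100, then 45 uM arachidonic acid added for 90 min; hydroperoxide detected via ferrous/xylenol orange, 573/405 nm absorbance ratio.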
ALOX12 inhib = inhibitors of human 12-lipoxygenase (ALOX12); purified 12-hLO, xylenol orange hydroperoxide absorbance; 150,000 compounds, 0.12% hits; Potency, µM (top dose mostly 57.1 µM), usual class: inhibitors; P18054; also: nearly all actives have a fitted effect of over 55% in size
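Purified human 12hLO (150 nM final) was preincubated with compounds for 15 min at room temperature in 25 mM Hepes pH 7.0, 0.01% Triton X-100, then reacted with 40 uM arachidonic acid for 30 min. Hydroperoxide was detected with ferrous iron/xylenol orange.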
HPGD inh cf = confirmation of human HPGD inhibitors; shares compounds with HPGD inh; Potency, µM (highest dose often 57.1 µM), most hits filed as inhibitors; recombinant HPGD, NADH fluorescence, PGE2 substrate; AID 2429; 90 compounds, 90% hits; calls by dose curve
Large screens that a line does not name were inactive (follow-up assays come after a bar, where shown). In the library only some 5.3% were active in any assay of this set; here they are far more common. Unless noted, calls follow the shape of the dose curve; as a rule, active = well fitted curve in the direction sought with a large enough effect; inconclusive = small, poorly fitted or top-dose-only effect, or another doubt; inactive = no such curve, though single readings can be large; an effect the other way counts as inactive or inconclusive.

COc1ccc(/C=N/N=C(/N)N[N+](=O)[O-])c(OC)c1	PNC assembly inh inconclusive
O=P1(NCc2ccco2)COc2ccccc2OC1	HPGD inh 1µM | HPGD inh cf 1µM
O=C(O)[C@H]1[C@H](C(=O)O)[C@H]2CC[C@@H]1O2	none (no result: HPGD inh, PNC assembly inh, IMPase Li inh)
CCC(=NCCN1CCOCC1)c1c(O)n(-c2ccccc2C)c(=O)[nH]c1=O	none
N/C(=N\N=C/c1ccc(-c2ccc(O)c(C(=O)O)c2)o1)N[N+](=O)[O-]	HPGD inh 7.1µM
CC/C(=N\N1CCCCCC1)c1c(O)n(-c2ccccc2C)c(=O)[nH]c1=O	PNC assembly inh -95 (no result: IMPase inh, ALOX15B inhib)
c1ccc(CC(NCc2ccco2)c2ccccc2)cc1 (configuration not stated)	none (no result: IMPase inh, HPGD inh, PNC assembly inh, ALOX15B inhib, ALOX12 inhib)
O=P1(NC2CCCC2)COc2ccccc2OC1	HPGD inh 0.071µM, IMPase Li inh inconclusive | HPGD inh cf 0.16µM
CCOC(=O)c1c(C)n(Cc2ccco2)c2ccc(O)cc12	HPGD inh 22µM, ALOX15B inhib inconclusive, ALOX12 inhib inconclusive
CN(CCC(=O)O)C1=Nc2ccc(Cl)cc2C(c2ccccc2)=[N+]([O-])C1	none (no result: IMPase inh, PNC assembly inh)
